One assay has as its target TRIM23. Nature of the assay: pooled miR-30 sensor sort-seq; sequence = guide strand. Conditions: shRNA.
The sequence TAGAGGAACTCGCCTGTGCTTT returned a sensor-assay potency score (higher = more potent) of -1.17. For the sequence TAAAATTGATGCTCGGATCTGA, the sensor-assay potency score (higher = more potent) worked out at 0.781. Sequence TGCAACTTCTGTAAACTGCTGC came in with a sensor-assay potency score (higher = more potent) of 0.44. For TTTAACTTAAACAAGATAGTAG, the sensor-assay potency score (higher = more potent) was 0.417. TTGTAGAATGAGTAACTTGAGA: the sensor-assay potency score (higher = more potent) is -0.898. For the sequence TATCTAAAATTGATGCTCGGAT, the sensor-assay potency score (higher = more potent) is -0.778.

For the next assay, the target named is TRIM25. The description is as above. Particulars: shRNA.
On to TTGAGTTCGGATGTGAGCTGGT, for which the sensor-assay potency score (higher = more potent) was determined as 0.643. As to TTGAGGTCTATGGTGCTCTGGT, the sensor-assay potency score (higher = more potent) is -0.448.

As for TATAGCACTCTGACAGAGCCAC, the sensor-assay potency score (higher = more potent) was -0.415. Consider TTGTTTTAAATCCACTAACTGT, for which the sensor-assay potency score (higher = more potent) was -0.521. Still for that read-out and setting: the figure for TTGTTGTAGCTGCTCCACCTTT is -0.889; for TTTAATGTAATACTCCAGGAGC it is -0.733; for TTGAGAGATGTTGAGTTCGGAT it is -0.803. With TTTATCTTCCTTGTCGAGGTGG, the sensor-assay potency score (higher = more potent) came to 0.408. In turn, TAAATCCACTAACTGTTCCGGG returned a sensor-assay potency score (higher = more potent) of -0.339. The sequence TAAATGGTGTCAAACTTGCTGT returned a sensor-assay potency score (higher = more potent) of -0.555.

For TTTCCGTGTATTCTTGTTGTAG, the sensor-assay potency score (higher = more potent) is -0.308.

In turn, TTGTGCTGGGAACATTTGCGGC displayed a sensor-assay potency score (higher = more potent) of -1.66.

In the next assay the target is TRIM2. Described as above. Conditions: shRNA.
TAAAATTCCATCACATTCCCAT showed a sensor-assay potency score (higher = more potent) of 0.363. In the case of TTGAATCCACTGCTACACCTGT, the sensor-assay potency score (higher = more potent) is -0.182. In the case of TTAATTGAAAGTTTCATTGTAG, the sensor-assay potency score (higher = more potent) worked out at 0.799. Turning to TTTCCAGTGCTGTACATGCTTG, the sensor-assay potency score (higher = more potent) is -1.12. Regarding TTTCATTGTAGACTAAAGCATC, the sensor-assay potency score (higher = more potent) was -0.921.

On to TAGAGTCTCAGAGACAGGGTAA, for which the sensor-assay potency score (higher = more potent) is -0.389.

Take TTGTCTTAAATTTCCCATCGGA: the sensor-assay potency score (higher = more potent) came to 0.291. Sequence TTTTTGTCTTAAATTTCCCATC registered a sensor-assay potency score (higher = more potent) of -1.5. In turn, TATTGCTATTTACAGCTGCAAA had a sensor-assay potency score (higher = more potent) of -1.54.

For the sequence TTCCATTTGAATCCACTGCTAC, the sensor-assay potency score (higher = more potent) is -0.305. In turn, TTCCATTTGTAGATGCAGCTAC yielded a sensor-assay potency score (higher = more potent) of 0.668. Take ATCACTTTCAGCTTAAACGGGC: the sensor-assay potency score (higher = more potent) is -0.591.

In the next assay the target is TRIM38. The description is as above. Conditions: shRNA.
For TTTCCATTTAGTTATTCGCATT, the sensor-assay potency score (higher = more potent) is -1.66. Consider TTCTTGATCCGTCTCTTTGAGG, for which the sensor-assay potency score (higher = more potent) is -1.24. As for TACGTCTTCAACAAGAGCTGTG, the sensor-assay potency score (higher = more potent) is -0.0393. Sequence TTAGTTATTCGCATTGCTGTGG returned a sensor-assay potency score (higher = more potent) of 0.226.

As for TTTTGTCACAGCTTTCTGGAGC, the sensor-assay potency score (higher = more potent) is -0.543. Still for that read-out and setting: the figure for TTCACATCGAAGTAAAGCTTGG is -0.536; for TAACATTTTCTTCACATCGAAG it is -1.18.

In turn, TAAACCTGGAAATAGGGCCGGA had a sensor-assay potency score (higher = more potent) of -0.714. Consider TTTCTTTTTGCACAGCCTGAGG, for which the sensor-assay potency score (higher = more potent) is -1.54. TTAACATTTTCTTCACATCGAA displayed a sensor-assay potency score (higher = more potent) of -0.794.

Values taken from the OligoGym collection.
Also: reference of the scale not given here.
